# Hits are enriched below; roughly 1.4% of the tested compounds scored in any of these assays.
# eLon inh: E. coli protease La inhibition | P0A9M0 | purified E. coli Lon protease, fluorescence polarization | inhibition, % at 7.94 µM | 0.42% of 360,000 active; in the data active = inhibition above about 13%, passing the limit was not always enough;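 also: 0% = enzyme with probe and DMSO and 100% = no enzyme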
# MCL1 BIM primary: MCL1-BIM-BH3 interaction inhibition (human) | Q07820 | GST-MCL1 / FITC-Bim-BH3 fluorescence polarization | inhibition, % at 10.9 µM | 0.68% of 320,000 active;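 active = inhibition above the mean inhibition of all tested compounds plus 3 SD, set per campaign, cut at about 40% in these data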;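 also: 0% = DMSO wells and 100% = unlabeled Bim-BH3 peptide control; higher means more loss of mP so more displacement of Bim peptide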
# Target sequence (Q07820 whole entry, looked up): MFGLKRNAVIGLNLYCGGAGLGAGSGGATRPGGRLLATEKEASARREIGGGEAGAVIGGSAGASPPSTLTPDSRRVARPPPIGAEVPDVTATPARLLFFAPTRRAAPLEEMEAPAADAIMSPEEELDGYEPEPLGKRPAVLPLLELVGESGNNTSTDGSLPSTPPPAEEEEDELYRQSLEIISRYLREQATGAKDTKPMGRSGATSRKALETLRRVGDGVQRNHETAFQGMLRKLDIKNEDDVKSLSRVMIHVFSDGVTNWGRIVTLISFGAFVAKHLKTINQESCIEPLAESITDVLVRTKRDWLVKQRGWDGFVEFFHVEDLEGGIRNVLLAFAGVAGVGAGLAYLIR
# GLD-1 RNA inh: GLD-1-TGE RNA interaction inhibition (C. elegans); Q17339; purified GLD-1 + fluorescein TGE RNA, fluorescence polarization; inhibition, % at 5.96 µM; 0.44% of 320,000 active; AID 2280;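 active = percent inhibition above a per-plate cutoff, the plate mean of test compounds plus 3 SD, cut at about 30% in these data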;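 also: 0% = DMSO wells with GLD-1 and probe and 100% = wells lacking GLD-1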
# Bcl-xL primary: Bcl-xL (human) inhibition; AID 2129; GST-Bcl-xL / FITC-Bim BH3 peptide fluorescence polarization; 0.7% of 320,000 active; inhibition, % at 10.9 µM;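 active = inhibition above the mean of all tested compounds plus 3 SD, cutoff set per campaign, cut at about 30% in these data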;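 also: 0% = DMSO wells and 100% = unlabeled Bim-BH3 peptide competitor; inhibitors lower millipolarization by displacing the labeled peptide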
# Target sequence (Q07817 whole entry, looked up): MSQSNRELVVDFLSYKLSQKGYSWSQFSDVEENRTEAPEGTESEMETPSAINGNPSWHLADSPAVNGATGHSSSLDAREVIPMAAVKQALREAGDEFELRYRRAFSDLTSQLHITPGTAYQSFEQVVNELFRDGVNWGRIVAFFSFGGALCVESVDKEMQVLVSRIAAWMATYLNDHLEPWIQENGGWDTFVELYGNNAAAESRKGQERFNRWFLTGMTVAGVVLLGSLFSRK
# MEX-5 binding: C. elegans MEX-5 TCR-2 RNA binding activity; MEX-5/FITC-TCR2 RNA binding, fluorescence polarization; stronger effect = lower value; activity score (negative = inhibition of binding), % at 10 µM; 0.38% of 300,000 active; AID 1832;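 active = inhibition past about -25% in most replicates, and total fluorescence under double the plate's negative control median, limit read from the data; inconclusive = replicates evenly split on the limit, or fluorescence at least double controls; inactive = too little inhibition in most replicates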;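 also: 0% = DMSO and -100% = 5 µM competing unlabeled TCR2 RNA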
# BCLXL inh confirm: Bcl-xL (human) inhibition, MCL1 counter-screen confirmation; 54% of 1,700 active; shares compounds with MCL1 BIM primary; AID 2166; inhibition, % at 10.9 µM; GST-Bcl-xL / FITC-Bim BH3 peptide FP binding;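 active = inhibition above a cutoff equal to the mean inhibition of all tested compounds plus 3 SD, cut at about 30% in these data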;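 also: 0% = DMSO wells and 100% = unlabeled Bim BH3 control peptide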
# MCL1 BIM confirm: confirmation of human MCL1 and BIM-BH3 interaction inhibitors; shares compounds with MCL1 BIM primary; GST-MCL1 / FITC-Bim-BH3 fluorescence polarization; inhibition, % at 10.9 µM; 61% of 1,700 active;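 active = inhibition above the average of all tested compounds plus 3 SD, cut at about 40% in these data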;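 also: 0% = DMSO wells and 100% = unlabeled Bim-BH3 control peptide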
# * = called active by the depositor; ? = inconclusive; . = not tested or not shown; + = active, no number.
SMILES,eLon inh,MCL1 BIM primary,GLD-1 RNA inh,Bcl-xL primary,MEX-5 binding,BCLXL inh confirm,MCL1 BIM confirm
Cc1cccn2c(=O)c(C=O)c(N3CCN(c4ccccc4)CC3)nc12,5.0,59.7*,-0.1,37.1*,-9.1,39.0*,48.6*
COc1ccc([C@H]2C[C@H](O)[C@@H](n3cc(-c4ccc(F)cc4)nn3)CN2Cc2cccs2)cc1,-8.1,.,.,.,.,.,.
CNCCCOc1cccc(Oc2ccccc2)c1,3.2,46.4*,3.5,2.9,0.5,5.1,1.7
CC(C)(C)c1cc(C(=O)O)n[nH]1,-8.3,47.6*,-1.0,1.9,-1.4,1.9,14.3
CN(C)c1ncnc2c1ncn2[C@H]1CN(Cc2ccc3c(c2)OCO3)C[C@@H](CO)O1,-6.9,.,.,.,.,.,.
COc1cc(/C=C2\CCc3c2nc2ccccc2c3C(=O)O)cc(OC)c1OC,-10.0,75.9*,1.8,20.2,-25.8*,29.8,75.2*
Cc1cc(C=O)c2c(c1)C=CC1(Oc3ccccc3C(=O)N1C)O2 (stereo unspecified),.,52.9*,108.8*,58.3*,-1.7,11.3,14.9
COc1cccc2c(=O)c3cccc(N)c3[nH]c12,7.5,86.9*,12.8,62.6*,-4.5,44.0*,42.1*
O=C(c1nc2ccc(Cl)cn2c1CN1CCC[C@H]1CO)N1CCCCCCC1,12.0,65.9*,25.5,60.5*,-23.0,55.1*,68.6*
CN(C)c1ccc(NC2=C(Cl)C(=O)c3ccccc3C2=O)cc1,-5.2,41.4*,4.0,27.5,-3.3,31.8*,37.0
Cc1c(Cl)cccc1NS(=O)(=O)c1ccc2c(c1)C1C=CCC1C(c1ccc(C(=O)O)cc1)N2 (stereo unspecified),0.8,61.1*,13.3,38.8*,.,28.6,73.9*
O=C(CN1CCCc2ccccc21)NCc1ccccc1Cl,-25.4,68.1*,-64.3,61.9*,-0.7,10.7,-2.3
Cc1cc2n(c1)CCn1c(C)ccc1-2,.,98.8*,20.7,78.5*,0.3,91.7*,134.8*
CC(=O)OCC1=C(C(=O)O)N2C(=O)C(NC(=O)c3ccc(COc4c(C)cccc4Cl)o3)C2SC1 (stereo unspecified),-0.9,43.0*,-2.9,24.6,2.9,17.1,51.0*
CN(CC(=O)Nc1ccc(F)cc1)C(=O)c1ccc(-c2ccc(F)cc2)o1,1.7,.,.,.,.,.,.
Cc1ccc2nc(-c3ccc(-c4cccc(Cl)c4)cc3)c(NCc3ccccc3)n2c1,-3.8,78.1*,1.2,50.4*,3.7,23.6,19.2
N#C/C(=C\c1ccco1)c1nc2ccccc2s1,-53.6,75.0*,55.4*,79.1*,-9.8,14.9,15.6
OC1CCCN(Cc2ccc3ccc4cccc5ccc2c3c45)C1 (stereo unspecified),1.2,8.3,5.3,1.8,0.4,.,.
CNC(=O)c1ccsc1NC(=O)CN1C(=O)CCC1=O,-0.7,154.6*,147.9*,144.1*,1.1,14.3,9.6
COc1ccc(NC(=O)CSc2nc3nc(C)cc(C)c3c(=O)[nH]2)cc1,-1.5,55.3*,15.7,34.9*,2.4,1.6,3.1
CN(C)CCOc1ccc2c(c1)C(=O)C(=Cc1ncc([N+](=O)[O-])n1C)C2,2.3,.,.,.,.,.,.
CCOc1ccc(-c2noc([C@@H]3O[C@H](CO)[C@@H](O)[C@H]3O)n2)cc1,0.6,.,.,.,.,.,.
COC(=O)[C@]12CCCCC=C1N(CCC1=CCCCC1)C(=O)[C@H](CC(=O)NCc1ccccc1)C2,-2.4,.,.,.,.,.,.
COc1ccc(C(=O)c2c(NC(C)=O)sc3c2CCN(C(=O)OC(C)(C)C)C3)cc1,1.5,-2.2,-6.0,0.9,1.5,.,.
O=C(C1=C(O)C(=O)N(c2ncccn2)C1c1ccc(Cl)cc1)c1ccco1 (stereo unspecified),-6.5,6.9,4.0,4.2,-3.3,.,.
SMILES,eLon inh,MCL1 BIM primary,GLD-1 RNA inh,Bcl-xL primary,MEX-5 binding,BCLXL inh confirm,MCL1 BIM confirm
CC(C)n1c(SCC(=O)Nc2nncs2)nnc1-c1ccco1,.,40.6*,3.7,11.6,0.0,13.7,45.3*
CCN(CC)c1ncnc2c1cnn2Cc1ccc(C)cc1,4.8,45.2*,-6.2,2.9,-2.2,8.1,9.5
COc1cc2c3nnc(-c4ccc(F)cc4)c-3cn(Cc3cccc(F)c3)c2cc1OC,-9.1,85.0*,-4.5,76.5*,?,82.2*,87.3*
COc1cc(F)c(C2=CC(=O)C[C@H](c3ccc(F)cc3)C2)cc1F,-12.1,-2.8,3.9,-0.7,.,.,.
O=C(N/N=C/c1sc(=O)[nH]c1-[n+]1ccccc1)c1ccccc1[O-],1.4,54.9*,27.9,43.6*,-23.2,46.4*,64.0*
Nc1ccc(-c2cnc3ccccc3n2)cc1,-7.5,3.9,4.5,2.0,-1.4,.,.
O=[N+]([O-])c1ccc2nc(-c3ccc(OC(F)F)cc3)cn2c1,-7.2,93.5*,14.2,12.6,-3.3,0.6,2.8
COc1cc(Cl)ccc1OCc1cc(C(=O)N2CCCCCCC2)no1,3.6,84.1*,-7.0,2.7,.,5.4,8.1
C[C@H](CO)N1C[C@H](C)[C@@H](CN(C)Cc2ccncc2)OCCCC[C@H](C)Oc2ccc(NC(=O)CCCN(C)C)cc2C1=O,-9.4,.,.,.,.,.,.
O=C(NC(c1ccc(-c2ccccc2)cc1)c1cnccn1)C1CCN(CCN2C(=O)c3ccccc3C2=O)CC1 (stereo unspecified),-0.8,.,.,.,.,.,.
COc1cc(C)ccc1S(=O)(=O)NC(=O)C1(C)CCN1C(=O)c1ccc(C2CCCCC2)cc1 (stereo unspecified),-9.7,.,.,.,.,.,.
Cc1cc2ccccc2n1CCNC(=O)C(C)C,4.5,84.4*,96.4*,75.5*,0.2,25.0,35.0
COc1ccc(NC(=O)Nc2cccc(C(F)(F)F)c2)cn1,-3.6,-1.2,21.5,8.9,-1.4,.,.
COc1ccc(O)c(C(=O)c2cnn(-c3ccc(Cl)cc3)c2)c1,-8.7,2.8,1.7,2.3,-1.4,.,.
Cc1ccc2nc(N3CCN(c4ccccc4)CC3)c(C=O)c(=O)n2c1,8.1,10.6,1.9,5.0,-1.1,.,.
Cc1cc(-n2c(=O)c(C#N)cc3c(=O)n4ccccc4nc32)no1,-1.4,55.7*,17.4,43.1*,-15.0,44.9*,57.9*
Cc1cc(-c2ccccc2C(=O)O)on1,2.9,4.3,3.3,4.8,2.5,.,.
COc1cc(OC)c(C2C(C(=O)O)c3ccccc3C(=O)N2C)cc1OC (stereo unspecified),-6.7,7.9,0.2,7.2,0.7,.,.
CCN(CC)c1nc(C)c2c(c1C#N)CC(C)(C)OC2,0.3,3.7,-1.7,7.9,0.6,.,.
COc1ccc(C(=O)C[n+]2cc(Br)cc3ccccc32)cc1[N+](=O)[O-],-61.7,74.8*,-86.0,54.0*,-0.8,21.9,24.1

# Assay outcomes deposited in PubChem by several laboratories.
